In PubChem BioAssay AID1159580 (chemical genetic matrix, 2015):
Where “and” joins values, the source holds several entries; their conditions need not be identical. Identical values can stand only once. Out of some 5,500 compounds screened, about 2,000 (36%) were called active. Roughly 18% stayed inconclusive and do not appear here. Rule as the data show it: active = normalized growth mostly below about 0.91 (no sharp cut-off); inconclusive = no clear call, values can overlap the other calls; inactive = mostly above about 0.92. This is one part of the list.

Test: chemical genetic growth profiling, strain panel (AID 1159580);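 also: tested at 20 µM; growth read once vehicle control cultures reached saturation at 30 °C; 1 = growth at the plate median or of vehicle wells; lower values mean less growth of the strain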
Settings: S. cerevisiae deletion strains, growth OD

Measured: normalized growth

NC[C@@H]1O[C@H](O[C@@H]2[C@@H](CO)OC(O[C@@H]3[C@@H](O)[C@H](N)C[C@H](N)[C@H]3OC3O[C@H](CN)[C@@H](O)[C@H](O)[C@H]3N)[C@@H]2O)[C@H](N)[C@@H](O)[C@@H]1O (some centres not stated)
inactive: locus YAL013W, strain DEP1, active compounds read low 1 | locus YAL021C, strain ccr4, active compounds read low 1.01 | locus YAL026C, strain drs2, active compounds read low 1.02 | locus YAL030W, strain snc1, active compounds read low 1.02 | locus YBL061C, strain skt5, active compounds read low 1.03 | locus YBR009C, strain hhf1, active compounds read low 1.03 | locus YBR021W, strain FUR4, active compounds read low 0.966 | locus YBR023C, strain chs3, active compounds read low 1.06 | locus YBR171W, strain sec66, active compounds read low 1.04 | locus YBR229C, strain ROT2, active compounds read low 1 | locus YBR231C, strain swc5, active compounds read low 1.01 | locus YBR279W, strain paf1, active compounds read low 1.01 | locus YCL011C, strain gbp2, active compounds read low 1.03 | locus YCL016C, strain dcc1, active compounds read low 1.05 | locus YCL029C, strain bik1, active compounds read low 1.02 | locus YCL061C, strain MRC1, active compounds read low 1.01 | locus YCL069W, strain vba3, active compounds read low 1.02 | locus YCR088W, strain abp1, active compounds read low 1.02 | locus YDL005C, strain med2, active compounds read low 1.01 | locus YDL035C, strain GPR1, active compounds read low 1.01 | locus YDL040C, strain nat1, active compounds read low 1.02 | locus YDL074C, strain BRE1, active compounds read low 1.01 | locus YDL101C, strain DUN1, active compounds read low 1.01 | locus YDL134C, strain PPH21, active compounds read low 1 | locus YDL185W, strain tfp1, active compounds read low 1.01 | locus YDL192W, strain arf1, active compounds read low 1.02 | locus YDR001C, strain nth1, active compounds read low 1.02 | locus YDR069C, strain doa4, active compounds read low 1.03 | locus YDR101C, strain arx1, active compounds read low 1 | locus YDR137W, strain rgp1, active compounds read low 1.06 | locus YDR150W, strain NUM1, active compounds read low 1.01 | locus YDR159W, strain sac3, active compounds read low 0.997 | locus YDR162C, strain NBP2, active compounds read low 1.01 | locus YDR195W, strain ref2 1.01 | locus YDR297W, strain sur2, active compounds read low 1.02 | locus YDR318W, strain mcm21, active compounds read low 1.01 | locus YDR334W, strain swr1, active compounds read low 1.02 | locus YDR335W, strain msn5, active compounds read low 1.02 | locus YDR388W, active compounds read low 1.01 | locus YDR392W, strain spt3, active compounds read low 0.944 | locus YDR502C, strain sam2, active compounds read low 1.03 | locus YEL003W, strain gim4, active compounds read low 1.02 | locus YEL037C, strain rad23, active compounds read low 1.03 | locus YEL061C, strain CIN8 (second series), active compounds read low 1.03 | locus YEL061C, strain CIN8, active compounds read low 1.01 | locus YER015W, strain faa2, active compounds read low 1.03 | locus YER016W, strain bim1, active compounds read low 1.02 | locus YER110C, active compounds read low 1.01 | locus YER111C, strain swi4, active compounds read low 1.02 | locus YER155C, strain BEM2 (second series), active compounds read low 0.973 | locus YER155C, strain BEM2, active compounds read low 1.01 | locus YER167W, strain BCK2, active compounds read low 1.02 | locus YFR010W, strain ubp6, active compounds read low 1.03 | locus YGL078C, strain dbp3, active compounds read low 1.01 | locus YGL086W, strain mad1, active compounds read low 1 | locus YGL167C, strain pmr1, active compounds read low 1.03 | locus YGL173C, strain kem1, active compounds read low 1.03 | locus YGL227W, strain vid30, active compounds read low 1.03 | locus YGL240W, strain doc1, active compounds read low 1 | locus YGL248W, strain PDE1, active compounds read low 1.01 | locus YGL253W, strain hxk2, active compounds read low 1.03 | locus YGR078C, strain PAC10, active compounds read low 1.02 | locus YGR135W, strain pre9, active compounds read low 1.07 | locus YGR229C, strain SMI1, active compounds read low 1 | locus YGR252W, strain gcn5, active compounds read low 0.957 | locus YHR013C, strain ard1, active compounds read low 1.05 | locus YHR027C, strain rpn1, active compounds read low 1.03 | locus YHR030C, strain SLT2, active compounds read low 1.02 and 0.985 | locus YHR079C, strain IRE1 (second series), active compounds read low 1.02 | locus YHR079C, strain IRE1, active compounds read low 0.983 | locus YHR094C, strain hxt1, active compounds read low 1.01 | locus YHR129C, strain ARP1, active compounds read low 1 | locus YHR142W, strain chs7, active compounds read low 1.05 | locus YHR200W, strain rpn10, active compounds read low 1.03 | locus YIL066C, strain RNR3, active compounds read low 1.03 | locus YIL073C, strain SPO22, active compounds read low 1.07 | locus YIL125W, strain kgd1, active compounds read low 1.02 | locus YIR030C, strain dcg1, active compounds read low 1.01 | locus YJL092W, strain hpr5, active compounds read low 1.03 | locus YJL095W, strain BCK1 (second series), active compounds read low 1.03 | locus YJL095W, strain BCK1, active compounds read low 1.02 and 0.991 | locus YJL115W, strain asf1, active compounds read low 1.03 | locus YJL129C, strain trk1, active compounds read low 1.06 | locus YJL134W, strain LCB3, active compounds read low 0.993 | locus YJL154C, strain vps35, active compounds read low 1.02 | locus YJL164C, strain tpk1, active compounds read low 1.01 | locus YJL166W, strain qcr8, active compounds read low 1.04 | locus YJL168C, strain set2, active compounds read low 1.01 | locus YJL187C, strain SWE1 (second series), active compounds read low 1.01 | locus YJL187C, strain SWE1, active compounds read low 1.01 | locus YJR043C, strain POL32, active compounds read low 1.01 | locus YJR066W, strain TOR1, active compounds read low 0.929
